This is a sample that favours compounds with a hit; in the whole collection about 7.1% have one here.
Pyk2 oligo antag – antagonists of Pyk2 self-association, primary screen, Q293 cells, FERM NanoBiT luminescence, HTS. 0.83% of 99,000 active. active compounds read low. z-score (the deposit names both 25 µM and 10 µM). Protein-tyrosine kinase 2-beta (Homo sapiens), Q14289;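 active means Z-score of -3 or lower, scaled per plate to the spread of control and sample wells; inactive means z-score above -3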;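 further: negative z-score means lost luminescence so less FERM oligomerization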
Target sequence (Q14289 whole entry, looked up): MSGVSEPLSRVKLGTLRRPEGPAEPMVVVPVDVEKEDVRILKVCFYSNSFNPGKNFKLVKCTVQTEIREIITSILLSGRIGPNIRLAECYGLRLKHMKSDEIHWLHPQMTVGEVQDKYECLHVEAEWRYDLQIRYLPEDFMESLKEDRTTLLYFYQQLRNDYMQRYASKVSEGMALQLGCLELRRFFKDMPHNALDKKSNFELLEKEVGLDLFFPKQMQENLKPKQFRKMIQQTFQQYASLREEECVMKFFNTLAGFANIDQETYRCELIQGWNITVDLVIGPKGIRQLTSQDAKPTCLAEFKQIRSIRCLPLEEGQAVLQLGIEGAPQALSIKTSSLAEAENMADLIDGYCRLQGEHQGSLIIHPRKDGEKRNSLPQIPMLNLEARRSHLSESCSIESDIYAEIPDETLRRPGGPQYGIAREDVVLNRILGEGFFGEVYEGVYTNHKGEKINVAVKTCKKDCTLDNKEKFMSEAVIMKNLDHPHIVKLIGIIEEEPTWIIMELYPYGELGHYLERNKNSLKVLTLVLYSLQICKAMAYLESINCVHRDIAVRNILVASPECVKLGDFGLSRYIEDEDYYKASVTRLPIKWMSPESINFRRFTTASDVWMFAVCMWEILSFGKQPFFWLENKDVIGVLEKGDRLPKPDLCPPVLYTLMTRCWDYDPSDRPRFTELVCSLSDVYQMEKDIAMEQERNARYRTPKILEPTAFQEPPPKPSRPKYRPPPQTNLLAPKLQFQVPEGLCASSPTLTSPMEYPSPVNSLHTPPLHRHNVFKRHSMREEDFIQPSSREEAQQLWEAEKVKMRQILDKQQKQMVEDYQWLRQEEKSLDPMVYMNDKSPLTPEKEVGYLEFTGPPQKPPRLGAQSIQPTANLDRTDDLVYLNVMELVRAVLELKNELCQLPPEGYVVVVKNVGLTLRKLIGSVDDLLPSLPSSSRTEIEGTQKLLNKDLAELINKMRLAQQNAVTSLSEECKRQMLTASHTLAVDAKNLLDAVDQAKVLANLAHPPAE
M1 ag – M1 muscarinic receptor agonists, primary screen, CHO-M1 cells, Fluo-4 calcium, agonist mode. Muscarinic acetylcholine receptor M1. Fluo-4 calcium fluorescence; active compounds read high. B-score at 10 µM. 3% of 64,000 active;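 active means fluorescence rise, raw or as B-score row- and column-corrected plate score, outside the 99.7% band of its plate's samples, either direction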
Cav32 inh – Cav3.2 calcium influx blockers – cell-based, Fluo-4 calcium fluorescence, FDSS, MLSMR library, primary screen. B-score at 10 µM. 4% of 100,000 active. AID 449739, 2010. Cav3.2-expressing cells; active compounds read low;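 active means single-dose well whose peak fluorescence ratio is a statistical outlier from its plate by either plate-standardised score or position-corrected B-score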
M1 antag – antagonists of rat M1 muscarinic receptor; CHO-M1 cells, Fluo-4 calcium, ACh EC80 antagonist mode; active compounds read low; AID 628, 2007; B-score at 10 µM; 3.4% of 64,000 active;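 active means calcium fluorescence response, raw or row-and-column corrected B-score, differing from the plate sample mean either way at a set confidence level, mostly lower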
* hit, by the source's call.

Screening O=C(Cc1ccc(-n2c(=O)[nH]c3ccccc3c2=O)cc1)N1CCN(c2ccccc2)CC1 returned Pyk2 oligo antag -0.64, M1 ag 0.79, Cav32 inh 0.073 and M1 antag -0.0028.
Screening CC(=O)NC1CCCN(O)C(=O)/C=C(\C)CCOC(=O)C(NC(C)=O)CCCN(O)C(=O)/C=C(\C)CCOC(=O)C(NC(C)=O)CCCN(O)C(=O)/C=C(\C)CCOC1=O (centres undefined) returned Cav32 inh -0.29.
Screening C=CCn1c2ccccc2c2nnc(SCC(=O)Nc3c(C)n(C)n(-c4ccccc4)c3=O)nc21 returned Pyk2 oligo antag -0.74 and Cav32 inh 3.8*.
`C=CCn1c(CSCc2ccc(C)cc2)nnc1SCC(=O)NCc1ccccc1` gave Pyk2 oligo antag -0.05 and Cav32 inh -3.6*.
Screening O=C(CCNc1ccc(Cl)c(C(F)(F)F)c1)c1ccco1 returned Pyk2 oligo antag 0.97, M1 ag 0.058, Cav32 inh -5.1* and M1 antag -0.56.
Screening Cc1oc(-c2ccccc2Cl)nc1CSCC(=O)NC1CCCC1 returned Pyk2 oligo antag 0.06 and Cav32 inh -4.5*.
COc1ccc(CN(C(=O)CSc2nnc(-c3c[nH]c4ccccc34)o2)c2ccc(F)cc2)cc1OC was read as Pyk2 oligo antag -4.2* and Cav32 inh -0.12.
`O=C(c1ccco1)N1CCN(C(=O)c2ccc(COc3ccc(Cl)cc3Cl)o2)CC1` gave Pyk2 oligo antag 0 and Cav32 inh -5.8*.
O=C(NC(=S)NNC(=O)c1ccccc1[N+](=O)[O-])c1ccccc1 was read as Pyk2 oligo antag 0.95 and Cav32 inh -8.4*.
Screening CC(C)N(C(=O)CSc1nn2c(=O)c(C(C)(C)C)nnc2s1)c1ccccc1 returned Pyk2 oligo antag -1, M1 ag 0.0078, Cav32 inh -10* and M1 antag -0.1.
O=C(OCC(=O)N1CCOCC1)c1ccc2c(c1)OCCO2 was read as Pyk2 oligo antag 0.89, M1 ag 1.8, Cav32 inh 0.12 and M1 antag -0.016.
`Cc1cc(C)cc(NC(=O)NCc2nnc(SCc3ccccc3)n2C)c1` gave Pyk2 oligo antag -0.28, M1 ag 0.29, Cav32 inh -4.3* and M1 antag -0.19.
For COc1cc2nc(CN(C)Cc3nc4ccccc4c(=O)[nH]3)[nH]c(=O)c2cc1OC the results were Pyk2 oligo antag -0.68 and Cav32 inh -0.046.
Screening Cc1nn(Cc2ccc(Cl)cc2)c(C)c1NC(=O)C(c1ccccc1)c1ccccc1 returned Pyk2 oligo antag 0.43.
`C(=C/c1ccnc2nc(SC/C=C/c3ccccc3)nn12)/c1ccccc1` gave Pyk2 oligo antag -3* and Cav32 inh -0.36.
Cc1ccccc1NC(=O)c1ccc(CN(c2ccccc2)S(=O)(=O)c2ccccc2)cc1 was read as Pyk2 oligo antag 0.08.
`CCc1ccc2nc(NC3=NCN(CCOC)CN3)nc(C)c2c1` gave M1 ag -0.25 and M1 antag 0.035.
c1cncc(-c2nnc3sc(-c4ccco4)nn23)c1 was read as Pyk2 oligo antag -0.02, M1 ag -0.24, Cav32 inh 0.8 and M1 antag -0.025.
O=C(Cn1c(=O)sc2ccccc21)Nc1ccccc1C(=O)O was read as Pyk2 oligo antag -0.94, M1 ag -0.5, Cav32 inh -0.0085 and M1 antag -0.92.
`C=CCOc1ccc(/C(CC)=N/O)cc1OC` gave Pyk2 oligo antag -0.51 and Cav32 inh 0.88.
For CCO[C@@H]1OC(C(=O)O)=C[C@H](C2CC2)[C@H]1CCCO the results were Cav32 inh 0.23.
`Cc1ccc(C2CC(c3cccs3)=NN2C(=O)c2ccc(Br)o2)cc1` (centres undefined) gave Pyk2 oligo antag -1.4 and Cav32 inh -4*.
Screening CCC1S/C(=C(\C#N)C(=O)NCc2ccco2)N(c2ccc(F)cc2)C1=O (centres undefined) returned Pyk2 oligo antag 0.21, M1 ag 0.094, Cav32 inh 1.7 and M1 antag 0.057.
Cc1ccc(C)c(SCC(=O)Nc2nnc(-c3ccccc3)o2)c1 was read as Pyk2 oligo antag 0.81, M1 ag 17*, Cav32 inh -3.2 and M1 antag 0.0013.
Cc1noc(C)c1S(=O)(=O)N(CCc1ccccc1)Cc1ccccc1 was read as Pyk2 oligo antag 1, M1 ag 0.73, Cav32 inh -4.7* and M1 antag 0.11.
Screening CC(C)C(C)NC(=O)CSc1nc2scc(-c3ccco3)c2c(=O)n1-c1ccccc1 (centres undefined) returned Pyk2 oligo antag 0.52 and Cav32 inh -5.4*.
For CCn1c(CNc2ccc(Cl)cc2)nnc1SCCN1CCCCC1 the results were Pyk2 oligo antag 0.37 and Cav32 inh -0.45.
For O=S(=O)(c1ccc2c(c1)OCCO2)N1CCC(c2nc3ccccc3[nH]2)CC1 the results were Pyk2 oligo antag -1.9, M1 ag -0.021, Cav32 inh 0.87 and M1 antag 0.41.
`Cc1ccc(S(=O)(=O)Nc2ccccc2-c2ccccc2)cc1` gave Pyk2 oligo antag 0.07 and Cav32 inh -5.8*.
Screening O=C(c1cc2nc(-c3cccs3)cc(C(F)(F)F)n2n1)N1CCCc2ccccc21 returned Pyk2 oligo antag -2.4 and Cav32 inh -4.8*.
Screening Cc1ccc(-c2nnc(SCC(=O)Nc3ccccc3F)o2)cc1 returned M1 ag 0.016, Cav32 inh -1.8 and M1 antag 0.61.
For Cc1cccn2c(=O)c3cc(C(=O)NCc4cccnc4)c(=N)n(C)c3nc12 the results were M1 ag 0.4 and M1 antag 0.2.
O=C(NCc1cccc(Br)c1)C1CC(c2ccccc2[N+](=O)[O-])=NO1 (centres undefined) was read as Cav32 inh -0.033.
For Cc1cc(C)cc(-n2nnc(C(=O)NCc3ccc4c(c3)OCO4)c2N)c1 the results were Pyk2 oligo antag -1.7, M1 ag -0.48, Cav32 inh -5.4* and M1 antag 0.19.
`CCOC(=O)C1=C(CC)Nc2ccccc2N=C1NC(=O)Nc1ccc(Cl)c(Cl)c1` gave Pyk2 oligo antag -4.1* and Cav32 inh -3.8.
O=S(=O)(Nc1ccc2c(c1)OCO2)c1cccs1 was read as Pyk2 oligo antag -0.21, M1 ag -0.0097, Cav32 inh 0.2 and M1 antag 0.089.
For COc1ccccc1N1CCN(c2cc(=O)n(Cc3ccc(F)cc3)c(=O)[nH]2)CC1 the results were M1 ag -1.1, Cav32 inh -6.1* and M1 antag 0.018.
CC(Oc1ccccc1Cl)c1nnc(N)s1 (centres undefined) was read as Pyk2 oligo antag 0.1 and Cav32 inh 0.91.
`Cc1ccc(CN2C(=O)[C@H]3Cc4c([nH]c5ccccc45)C(C)(C)N3C2=O)cc1` gave Cav32 inh -0.97.
For C=C(C)Cn1c(-c2ccc(OC)cc2)nc2ccccc21 the results were Pyk2 oligo antag -0.4, M1 ag 0.31, Cav32 inh -5* and M1 antag -1.1.

Compound activity as filed in PubChem BioAssay.
